This is an account of results in article PMC7862700, “An all-to-all approach to the identification of sequence-specific readers for epigenetic DNA modifications on cytosine”.

Common to all, as to test: DAPPL (digital affinity profiling via proximity ligation, sequencing); 10 mM Tris-HCl pH 7.5, 50 mM NaCl, 1 mM DTT, 4% glycerol, room temperature, 30 min; GST-TFs on glutathione beads, 16-mer random dsDNA library, 0.1% formaldehyde crosslink after washing; high values mean tight binding
Holding throughout (conditions): protein: recombinant; tags: N-terminal GST; dsDNA, one strand shown

One assay concerns the target T1, FLI1 (Homo sapiens, UniProt Q01543 1-452).
T1 sequence: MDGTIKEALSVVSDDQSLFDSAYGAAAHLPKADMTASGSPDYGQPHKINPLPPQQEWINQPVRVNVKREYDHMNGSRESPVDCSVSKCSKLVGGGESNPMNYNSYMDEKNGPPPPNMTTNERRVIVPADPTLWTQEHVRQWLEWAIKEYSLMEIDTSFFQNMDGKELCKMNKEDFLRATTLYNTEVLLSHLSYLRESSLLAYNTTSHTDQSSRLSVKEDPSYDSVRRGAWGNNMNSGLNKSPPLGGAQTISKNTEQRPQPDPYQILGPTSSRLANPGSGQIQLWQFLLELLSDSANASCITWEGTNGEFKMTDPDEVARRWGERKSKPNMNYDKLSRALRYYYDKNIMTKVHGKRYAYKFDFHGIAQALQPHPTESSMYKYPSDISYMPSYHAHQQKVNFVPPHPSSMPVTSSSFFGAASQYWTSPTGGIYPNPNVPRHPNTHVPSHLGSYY
In outline: (§1)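 Each value of binding signal is a hexamer's read frequency for a factor divided by the same hexamer's frequency in the tag-only sample. Barcoded, bead-captured GST fusions of human transcription factors made in yeast were pooled with that sample and incubated with 200 nmole of a random double-stranded 16-mer DNA library in Tris/NaCl/DTT/glycerol buffer at room temperature for 30 min. Washing, 0.1% formaldehyde crosslinking, proximity ligation, PCR and Illumina NextSeq500 sequencing followed.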

The target of another assay is T2, ELK1 (Homo sapiens, UniProt P19419 1-428).
T2 sequence: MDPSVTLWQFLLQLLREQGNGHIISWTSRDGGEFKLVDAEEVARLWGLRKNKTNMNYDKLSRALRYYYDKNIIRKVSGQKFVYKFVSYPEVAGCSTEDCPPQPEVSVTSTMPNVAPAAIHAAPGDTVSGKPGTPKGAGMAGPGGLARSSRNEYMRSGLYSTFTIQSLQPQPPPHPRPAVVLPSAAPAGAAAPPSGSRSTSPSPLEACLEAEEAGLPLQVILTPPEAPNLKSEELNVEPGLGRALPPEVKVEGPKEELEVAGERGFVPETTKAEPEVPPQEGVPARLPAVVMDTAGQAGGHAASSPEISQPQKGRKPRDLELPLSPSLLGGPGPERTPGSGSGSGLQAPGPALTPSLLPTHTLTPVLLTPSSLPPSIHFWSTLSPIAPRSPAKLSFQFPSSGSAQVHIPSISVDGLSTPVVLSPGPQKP
In outline: as §1

A further assay addresses T3, GABPA (Homo sapiens, UniProt Q06546 1-454).
T3 sequence: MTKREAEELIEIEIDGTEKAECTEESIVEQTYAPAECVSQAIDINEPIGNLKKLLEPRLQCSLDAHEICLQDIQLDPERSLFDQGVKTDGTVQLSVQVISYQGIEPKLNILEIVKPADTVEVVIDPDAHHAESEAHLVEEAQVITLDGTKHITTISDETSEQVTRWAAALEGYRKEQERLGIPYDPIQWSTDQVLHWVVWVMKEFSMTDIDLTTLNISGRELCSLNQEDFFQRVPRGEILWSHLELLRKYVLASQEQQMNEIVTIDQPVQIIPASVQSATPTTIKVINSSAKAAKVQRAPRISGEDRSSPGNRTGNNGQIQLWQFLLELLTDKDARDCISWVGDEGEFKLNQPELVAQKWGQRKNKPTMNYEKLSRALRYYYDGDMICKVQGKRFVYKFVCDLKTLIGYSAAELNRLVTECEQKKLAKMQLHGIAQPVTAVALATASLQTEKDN
In outline: as §1

For a further assay, the target named is T4, ETV2 (Homo sapiens, UniProt O00321 1-342).
T4 sequence: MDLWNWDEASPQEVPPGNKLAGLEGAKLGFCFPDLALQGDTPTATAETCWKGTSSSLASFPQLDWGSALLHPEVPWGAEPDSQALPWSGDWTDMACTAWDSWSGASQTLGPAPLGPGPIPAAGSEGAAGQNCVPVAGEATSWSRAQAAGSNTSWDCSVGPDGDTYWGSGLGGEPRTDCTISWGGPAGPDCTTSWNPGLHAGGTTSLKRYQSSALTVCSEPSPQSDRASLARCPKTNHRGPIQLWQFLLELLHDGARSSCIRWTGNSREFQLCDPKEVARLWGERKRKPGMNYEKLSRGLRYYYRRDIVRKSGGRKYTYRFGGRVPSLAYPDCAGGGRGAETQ
In outline: as §1

The next assay addresses T5, ELF3 (Homo sapiens, UniProt P78545 1-371).
T5 sequence: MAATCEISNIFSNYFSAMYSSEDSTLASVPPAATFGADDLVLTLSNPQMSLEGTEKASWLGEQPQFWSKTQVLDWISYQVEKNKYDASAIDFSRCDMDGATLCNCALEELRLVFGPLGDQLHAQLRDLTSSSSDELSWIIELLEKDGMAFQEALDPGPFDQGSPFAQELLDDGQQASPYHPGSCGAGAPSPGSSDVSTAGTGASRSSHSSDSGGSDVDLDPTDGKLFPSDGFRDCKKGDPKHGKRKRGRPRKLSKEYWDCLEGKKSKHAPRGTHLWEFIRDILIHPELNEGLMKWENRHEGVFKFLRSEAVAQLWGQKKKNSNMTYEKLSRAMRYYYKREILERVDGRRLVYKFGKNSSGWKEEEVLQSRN
The procedure, abridged: as §1

Another assay addresses T6, EHF (Homo sapiens, UniProt Q9NZC4 1-300).
T6 sequence: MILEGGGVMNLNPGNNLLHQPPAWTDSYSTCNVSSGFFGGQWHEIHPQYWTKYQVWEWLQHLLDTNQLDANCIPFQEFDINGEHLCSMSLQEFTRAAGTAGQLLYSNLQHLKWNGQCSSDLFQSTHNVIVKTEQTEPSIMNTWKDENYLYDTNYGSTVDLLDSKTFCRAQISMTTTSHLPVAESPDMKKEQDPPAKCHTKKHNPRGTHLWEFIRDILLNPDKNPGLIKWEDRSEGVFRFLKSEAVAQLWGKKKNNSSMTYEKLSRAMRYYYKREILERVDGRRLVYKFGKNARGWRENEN
In outline: as §1

The next assay deals with SPIB (Homo sapiens, UniProt Q01892 1-262). In outline: as §1
The next assay addresses T7, ETV7 (Homo sapiens, UniProt Q9Y603 1-341).
T7 sequence: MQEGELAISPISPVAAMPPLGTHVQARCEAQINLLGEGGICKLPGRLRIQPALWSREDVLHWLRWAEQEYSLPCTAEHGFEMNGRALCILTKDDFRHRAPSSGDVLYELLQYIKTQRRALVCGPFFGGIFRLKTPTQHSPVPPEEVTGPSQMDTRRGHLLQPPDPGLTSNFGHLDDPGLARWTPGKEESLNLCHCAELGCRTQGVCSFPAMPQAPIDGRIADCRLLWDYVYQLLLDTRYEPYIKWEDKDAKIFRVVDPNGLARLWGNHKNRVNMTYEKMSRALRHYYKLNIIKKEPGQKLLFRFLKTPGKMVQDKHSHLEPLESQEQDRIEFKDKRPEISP
The procedure, abridged:
as §1

The next assay has as its target T8, ETV3 (Homo sapiens, UniProt P41162-2 1-143).
T8 sequence: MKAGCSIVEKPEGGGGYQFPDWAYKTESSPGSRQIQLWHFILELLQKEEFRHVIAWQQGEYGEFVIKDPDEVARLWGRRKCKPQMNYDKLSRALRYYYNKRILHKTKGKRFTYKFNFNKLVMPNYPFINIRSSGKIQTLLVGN
The procedure, abridged:
as §1

The target of a further assay is ETV6 (Homo sapiens, UniProt P41212 1-452). The procedure, abridged: as §1
For the next assay, the target named is T9, ETV3L (Homo sapiens, UniProt Q6ZN32 1-361).
T9 sequence: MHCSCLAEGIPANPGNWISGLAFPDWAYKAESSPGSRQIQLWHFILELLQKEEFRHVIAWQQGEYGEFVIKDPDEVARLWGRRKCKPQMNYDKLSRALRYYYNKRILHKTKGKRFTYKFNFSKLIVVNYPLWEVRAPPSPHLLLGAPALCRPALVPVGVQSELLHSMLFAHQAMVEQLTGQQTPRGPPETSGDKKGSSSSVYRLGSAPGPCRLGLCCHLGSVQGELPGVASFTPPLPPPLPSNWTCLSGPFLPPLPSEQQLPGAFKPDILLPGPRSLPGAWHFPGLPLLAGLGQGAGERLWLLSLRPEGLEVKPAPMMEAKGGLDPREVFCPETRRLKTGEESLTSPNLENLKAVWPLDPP
The procedure, abridged: as §1

Sequence of SPIB (Q01892 whole entry): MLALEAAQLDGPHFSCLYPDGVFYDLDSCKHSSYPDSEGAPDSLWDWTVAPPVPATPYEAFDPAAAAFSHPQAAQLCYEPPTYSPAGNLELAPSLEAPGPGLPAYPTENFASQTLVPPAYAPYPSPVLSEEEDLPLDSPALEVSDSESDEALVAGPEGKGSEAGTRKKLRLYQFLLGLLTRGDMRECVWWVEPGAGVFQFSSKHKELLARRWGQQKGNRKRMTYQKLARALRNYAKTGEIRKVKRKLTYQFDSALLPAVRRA
Sequence of ETV6 (P41212 whole entry): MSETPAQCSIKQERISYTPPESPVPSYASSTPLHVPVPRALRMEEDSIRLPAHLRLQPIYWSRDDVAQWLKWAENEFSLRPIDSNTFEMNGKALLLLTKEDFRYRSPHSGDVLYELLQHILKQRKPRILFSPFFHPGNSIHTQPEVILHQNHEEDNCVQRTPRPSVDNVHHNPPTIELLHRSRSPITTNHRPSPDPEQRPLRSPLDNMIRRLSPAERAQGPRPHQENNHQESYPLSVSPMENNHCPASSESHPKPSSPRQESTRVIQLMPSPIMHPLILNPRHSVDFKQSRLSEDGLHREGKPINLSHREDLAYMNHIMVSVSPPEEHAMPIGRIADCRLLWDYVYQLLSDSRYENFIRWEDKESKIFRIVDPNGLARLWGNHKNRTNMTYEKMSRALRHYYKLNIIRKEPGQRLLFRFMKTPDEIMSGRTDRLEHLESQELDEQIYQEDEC

As to GACCGC, the binding signal is 1.06 fold enrichment (6-mer frequency, TF over GST control) with FLI1; 1.01 fold enrichment (6-mer frequency, TF over GST control) in the assay with ELK1; 1.06 fold enrichment (6-mer frequency, TF over GST control) with GABPA; 1.03 fold enrichment (6-mer frequency, TF over GST control) with ETV2; 1.01 fold enrichment (6-mer frequency, TF over GST control) with ELF3.
On to TGCGGT, for which the binding signal with FLI1 is 1.09 fold enrichment (6-mer frequency, TF over GST control); with EHF, 1.07 fold enrichment (6-mer frequency, TF over GST control); with SPIB, 1.02 fold enrichment (6-mer frequency, TF over GST control); in the assay with ETV2, 1.08 fold enrichment (6-mer frequency, TF over GST control); in the assay with ETV7, 1 fold enrichment (6-mer frequency, TF over GST control); with ETV3, 1.01 fold enrichment (6-mer frequency, TF over GST control). For the same sequence, in the assay with ETV6, the binding signal is 1.03 fold enrichment (6-mer frequency, TF over GST control).
GTGACT: the binding signal is 1.02 fold enrichment (6-mer frequency, TF over GST control) with FLI1 and 1.01 fold enrichment (6-mer frequency, TF over GST control) in the assay with ETV3L.
